In assay [1] the target is T1, Tyrosine-protein kinase ITK/TSK (Homo sapiens) (UniProt Q08881).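 Note: values are mean percent inhibition of ITK from the GSK PKIS screen.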
T1 sequence (whole entry): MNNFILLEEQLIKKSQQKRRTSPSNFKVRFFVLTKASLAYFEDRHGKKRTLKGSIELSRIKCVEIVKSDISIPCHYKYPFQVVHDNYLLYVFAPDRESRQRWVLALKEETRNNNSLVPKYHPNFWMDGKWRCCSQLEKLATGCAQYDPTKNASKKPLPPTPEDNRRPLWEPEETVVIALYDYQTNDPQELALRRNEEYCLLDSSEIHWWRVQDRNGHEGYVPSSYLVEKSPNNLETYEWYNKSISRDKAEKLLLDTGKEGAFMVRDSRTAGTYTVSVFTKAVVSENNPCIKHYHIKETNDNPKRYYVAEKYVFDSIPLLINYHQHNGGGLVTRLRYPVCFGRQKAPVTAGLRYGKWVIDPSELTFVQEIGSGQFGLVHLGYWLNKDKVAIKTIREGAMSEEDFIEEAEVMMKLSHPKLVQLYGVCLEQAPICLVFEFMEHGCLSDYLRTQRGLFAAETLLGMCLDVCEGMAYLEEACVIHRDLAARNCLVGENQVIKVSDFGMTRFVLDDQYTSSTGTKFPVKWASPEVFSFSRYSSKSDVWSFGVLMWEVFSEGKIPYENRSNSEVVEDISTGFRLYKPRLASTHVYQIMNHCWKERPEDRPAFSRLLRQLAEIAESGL
Particulars: at 1 µM.

The target in assay [2] is Tyrosine-protein kinase JAK1 (Homo sapiens) (UniProt P23458). Particulars: at 0.1 µM.
Tyrosine-protein kinase JAK1 (Homo sapiens), sequence (P23458 whole entry): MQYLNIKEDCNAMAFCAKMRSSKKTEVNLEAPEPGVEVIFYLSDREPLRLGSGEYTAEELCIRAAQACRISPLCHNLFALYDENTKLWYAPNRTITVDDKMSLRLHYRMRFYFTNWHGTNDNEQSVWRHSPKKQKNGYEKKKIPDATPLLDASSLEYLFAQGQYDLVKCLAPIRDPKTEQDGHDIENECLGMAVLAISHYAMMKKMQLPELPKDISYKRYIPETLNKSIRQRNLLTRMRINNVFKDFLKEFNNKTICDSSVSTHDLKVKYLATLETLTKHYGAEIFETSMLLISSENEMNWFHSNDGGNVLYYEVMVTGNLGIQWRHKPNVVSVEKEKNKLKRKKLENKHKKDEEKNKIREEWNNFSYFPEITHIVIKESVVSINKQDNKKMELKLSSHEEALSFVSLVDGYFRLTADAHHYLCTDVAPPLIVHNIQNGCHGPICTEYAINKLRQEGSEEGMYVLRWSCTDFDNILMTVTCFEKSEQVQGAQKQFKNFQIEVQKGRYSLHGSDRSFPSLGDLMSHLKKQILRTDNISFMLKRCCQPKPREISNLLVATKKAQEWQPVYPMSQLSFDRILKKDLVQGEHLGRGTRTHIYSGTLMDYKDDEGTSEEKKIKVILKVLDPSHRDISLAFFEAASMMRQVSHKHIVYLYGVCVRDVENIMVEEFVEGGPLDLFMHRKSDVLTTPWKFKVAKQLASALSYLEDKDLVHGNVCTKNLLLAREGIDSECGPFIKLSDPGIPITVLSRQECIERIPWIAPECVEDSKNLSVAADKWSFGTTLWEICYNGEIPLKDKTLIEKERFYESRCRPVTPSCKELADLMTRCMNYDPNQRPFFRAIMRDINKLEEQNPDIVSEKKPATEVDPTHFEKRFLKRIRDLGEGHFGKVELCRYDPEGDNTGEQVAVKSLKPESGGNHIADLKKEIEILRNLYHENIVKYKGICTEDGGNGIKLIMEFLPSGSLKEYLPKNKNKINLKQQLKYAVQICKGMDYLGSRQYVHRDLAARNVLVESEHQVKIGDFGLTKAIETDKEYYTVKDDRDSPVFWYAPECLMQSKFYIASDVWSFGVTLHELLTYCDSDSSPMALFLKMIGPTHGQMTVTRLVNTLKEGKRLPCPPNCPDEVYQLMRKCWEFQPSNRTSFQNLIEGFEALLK
For assay [3] the target is unchanged. Particulars: at 1 µM.
The target in assay [4] is Tyrosine-protein kinase JAK2 (Homo sapiens) (UniProt O60674). Particulars: at 0.1 µM.
Assay [5] has the same target. Particulars: at 1 µM.
The target of assay [6] is T2, Tyrosine-protein kinase JAK3 (Homo sapiens) (UniProt P52333).
T2 sequence (whole entry): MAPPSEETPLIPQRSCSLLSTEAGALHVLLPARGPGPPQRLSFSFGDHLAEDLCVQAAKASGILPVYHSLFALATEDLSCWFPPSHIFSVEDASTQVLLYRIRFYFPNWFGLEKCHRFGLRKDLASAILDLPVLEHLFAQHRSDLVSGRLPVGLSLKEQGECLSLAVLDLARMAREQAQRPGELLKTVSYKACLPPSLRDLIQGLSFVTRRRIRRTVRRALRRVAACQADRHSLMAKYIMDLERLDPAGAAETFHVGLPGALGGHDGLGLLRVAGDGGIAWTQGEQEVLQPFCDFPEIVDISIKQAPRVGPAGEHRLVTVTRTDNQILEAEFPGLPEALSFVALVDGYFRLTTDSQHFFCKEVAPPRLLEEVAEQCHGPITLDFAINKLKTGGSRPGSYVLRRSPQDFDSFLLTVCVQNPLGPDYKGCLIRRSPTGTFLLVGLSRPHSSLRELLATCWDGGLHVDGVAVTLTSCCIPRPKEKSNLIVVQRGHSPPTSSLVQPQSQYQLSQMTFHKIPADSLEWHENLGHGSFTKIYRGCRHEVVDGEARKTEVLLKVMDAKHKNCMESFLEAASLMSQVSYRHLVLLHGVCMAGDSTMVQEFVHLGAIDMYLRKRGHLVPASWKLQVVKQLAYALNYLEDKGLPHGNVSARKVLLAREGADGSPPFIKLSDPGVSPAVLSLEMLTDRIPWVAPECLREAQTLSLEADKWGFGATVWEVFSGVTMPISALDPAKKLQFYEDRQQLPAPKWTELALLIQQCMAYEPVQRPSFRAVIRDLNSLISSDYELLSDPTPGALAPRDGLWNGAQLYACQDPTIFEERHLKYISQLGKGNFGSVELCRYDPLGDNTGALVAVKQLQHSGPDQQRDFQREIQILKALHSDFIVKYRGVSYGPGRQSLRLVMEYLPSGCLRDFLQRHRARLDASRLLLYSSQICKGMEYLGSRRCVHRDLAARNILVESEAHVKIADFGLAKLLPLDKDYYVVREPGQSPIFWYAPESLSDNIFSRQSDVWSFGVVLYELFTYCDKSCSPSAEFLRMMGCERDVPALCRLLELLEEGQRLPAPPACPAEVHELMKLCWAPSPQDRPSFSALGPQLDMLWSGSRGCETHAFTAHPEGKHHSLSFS
Particulars: at 0.1 µM.

The target of assay [7] is T2, Tyrosine-protein kinase JAK3 (Homo sapiens). Particulars: at 1 µM.
For assay [8], the target named is Vascular endothelial growth factor receptor 2 (Homo sapiens) (UniProt P35968). Particulars: at 0.1 µM.
Vascular endothelial growth factor receptor 2 (Homo sapiens), sequence (P35968 whole entry): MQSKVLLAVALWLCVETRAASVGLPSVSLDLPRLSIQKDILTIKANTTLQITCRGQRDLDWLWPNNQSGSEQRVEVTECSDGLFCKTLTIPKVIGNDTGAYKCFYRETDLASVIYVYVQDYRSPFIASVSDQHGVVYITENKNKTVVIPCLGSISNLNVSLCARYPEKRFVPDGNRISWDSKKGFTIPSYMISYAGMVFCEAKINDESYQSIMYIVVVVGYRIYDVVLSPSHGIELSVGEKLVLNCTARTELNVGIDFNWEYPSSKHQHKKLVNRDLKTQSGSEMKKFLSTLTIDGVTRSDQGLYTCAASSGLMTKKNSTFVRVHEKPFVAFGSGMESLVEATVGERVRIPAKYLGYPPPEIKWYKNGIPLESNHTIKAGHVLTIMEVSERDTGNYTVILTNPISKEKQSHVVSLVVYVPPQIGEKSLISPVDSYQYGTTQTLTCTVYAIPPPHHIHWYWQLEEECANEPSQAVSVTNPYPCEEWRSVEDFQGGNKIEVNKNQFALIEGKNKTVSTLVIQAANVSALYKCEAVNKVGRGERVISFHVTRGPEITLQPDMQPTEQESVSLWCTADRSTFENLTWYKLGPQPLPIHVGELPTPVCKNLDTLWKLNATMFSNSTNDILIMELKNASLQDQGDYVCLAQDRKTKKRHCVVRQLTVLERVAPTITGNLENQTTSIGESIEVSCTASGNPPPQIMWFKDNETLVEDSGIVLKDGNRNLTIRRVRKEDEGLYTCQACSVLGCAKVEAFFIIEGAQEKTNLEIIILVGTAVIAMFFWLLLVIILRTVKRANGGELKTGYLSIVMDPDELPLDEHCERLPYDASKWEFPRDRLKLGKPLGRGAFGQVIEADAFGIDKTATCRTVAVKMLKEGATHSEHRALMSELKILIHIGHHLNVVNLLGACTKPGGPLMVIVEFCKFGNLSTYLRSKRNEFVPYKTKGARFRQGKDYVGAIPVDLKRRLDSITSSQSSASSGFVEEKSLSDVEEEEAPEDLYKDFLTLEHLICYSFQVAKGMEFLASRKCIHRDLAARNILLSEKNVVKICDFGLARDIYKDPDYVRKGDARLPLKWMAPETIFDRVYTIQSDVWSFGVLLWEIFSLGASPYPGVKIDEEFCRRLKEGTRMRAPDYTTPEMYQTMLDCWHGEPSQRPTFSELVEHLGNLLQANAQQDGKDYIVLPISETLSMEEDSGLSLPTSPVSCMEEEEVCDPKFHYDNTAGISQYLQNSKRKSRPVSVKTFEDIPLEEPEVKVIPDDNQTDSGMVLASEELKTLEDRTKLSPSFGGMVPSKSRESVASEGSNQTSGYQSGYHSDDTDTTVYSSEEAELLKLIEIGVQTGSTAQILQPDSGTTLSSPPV
Assay [9] shares this target. Particulars: at 1 µM.
In assay [10] the target is Mast/stem cell growth factor receptor Kit (Homo sapiens) (UniProt P10721). Particulars: at 0.1 µM.
Mast/stem cell growth factor receptor Kit (Homo sapiens), sequence (P10721 whole entry): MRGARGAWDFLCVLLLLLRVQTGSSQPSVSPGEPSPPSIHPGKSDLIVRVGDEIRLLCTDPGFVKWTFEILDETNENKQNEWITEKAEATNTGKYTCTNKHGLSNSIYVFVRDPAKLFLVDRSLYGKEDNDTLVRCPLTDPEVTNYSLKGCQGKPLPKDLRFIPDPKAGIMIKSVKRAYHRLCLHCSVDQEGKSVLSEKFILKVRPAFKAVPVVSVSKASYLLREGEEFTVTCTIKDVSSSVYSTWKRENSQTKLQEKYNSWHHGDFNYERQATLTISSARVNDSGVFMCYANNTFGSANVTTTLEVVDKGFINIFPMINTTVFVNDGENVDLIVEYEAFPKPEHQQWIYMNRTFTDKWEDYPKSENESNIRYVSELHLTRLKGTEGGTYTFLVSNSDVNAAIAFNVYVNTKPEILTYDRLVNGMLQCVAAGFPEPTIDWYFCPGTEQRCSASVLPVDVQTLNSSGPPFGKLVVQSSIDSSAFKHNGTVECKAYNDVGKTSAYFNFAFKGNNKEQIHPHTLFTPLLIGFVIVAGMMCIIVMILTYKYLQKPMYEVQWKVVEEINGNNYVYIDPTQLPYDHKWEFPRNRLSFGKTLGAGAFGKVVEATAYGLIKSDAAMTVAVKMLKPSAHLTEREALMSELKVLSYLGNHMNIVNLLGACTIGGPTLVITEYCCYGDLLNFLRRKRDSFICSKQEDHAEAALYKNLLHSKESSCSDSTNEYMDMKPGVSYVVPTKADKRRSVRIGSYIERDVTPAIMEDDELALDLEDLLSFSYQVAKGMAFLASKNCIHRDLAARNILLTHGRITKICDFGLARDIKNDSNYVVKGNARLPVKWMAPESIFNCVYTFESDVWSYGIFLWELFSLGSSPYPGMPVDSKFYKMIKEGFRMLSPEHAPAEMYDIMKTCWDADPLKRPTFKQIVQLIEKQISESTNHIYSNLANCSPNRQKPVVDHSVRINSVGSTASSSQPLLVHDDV
For assay [11] the target is unchanged. Particulars: at 1 µM.
Assay [12] concerns Mast/stem cell growth factor receptor Kit (Homo sapiens), P10721 [D816V]. Particulars: at 0.1 µM.
Mast/stem cell growth factor receptor Kit (Homo sapiens), P10721 [D816V], sequence (P10721 whole entry D816V): as the sequence (P10721 whole entry) above, with D816V counted along it
Assay [13] shares this test system. Particulars: at 1 µM.
Assay [14] deals with Mast/stem cell growth factor receptor Kit (Homo sapiens), P10721 [T670I]. Particulars: at 0.1 µM.
Mast/stem cell growth factor receptor Kit (Homo sapiens), P10721 [T670I], sequence (P10721 whole entry T670I): as the sequence (P10721 whole entry) above, with T670I counted along it
Assay [15] shares this test system. Particulars: at 1 µM.
For assay [16], the system named is Mast/stem cell growth factor receptor Kit (Homo sapiens), P10721 [V560G]. Particulars: at 0.1 µM.
Mast/stem cell growth factor receptor Kit (Homo sapiens), P10721 [V560G], sequence (P10721 whole entry V560G): as the sequence (P10721 whole entry) above, with V560G counted along it
Assay [17] shares this test system. Particulars: at 1 µM.
For assay [18], the target named is Tyrosine-protein kinase Lck (Homo sapiens) (UniProt P06239). Particulars: at 0.1 µM.
Tyrosine-protein kinase Lck (Homo sapiens), sequence (P06239 2-509 limits assumed): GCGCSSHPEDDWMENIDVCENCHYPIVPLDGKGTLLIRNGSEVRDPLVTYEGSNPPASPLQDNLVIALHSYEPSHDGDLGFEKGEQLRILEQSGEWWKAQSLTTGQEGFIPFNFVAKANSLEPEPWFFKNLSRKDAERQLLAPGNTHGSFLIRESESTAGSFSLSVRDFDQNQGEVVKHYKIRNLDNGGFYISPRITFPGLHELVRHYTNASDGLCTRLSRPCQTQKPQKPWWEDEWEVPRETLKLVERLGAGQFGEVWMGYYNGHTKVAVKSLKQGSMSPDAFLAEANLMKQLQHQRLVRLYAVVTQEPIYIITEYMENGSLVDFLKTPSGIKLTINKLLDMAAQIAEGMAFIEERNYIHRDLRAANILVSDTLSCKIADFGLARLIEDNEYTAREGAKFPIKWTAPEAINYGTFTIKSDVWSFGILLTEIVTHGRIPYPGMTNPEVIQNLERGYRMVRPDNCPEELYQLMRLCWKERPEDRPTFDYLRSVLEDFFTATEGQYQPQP
For assay [19] the target is unchanged. Particulars: at 1 µM.
For assay [20], the target named is Leukocyte tyrosine kinase receptor (Homo sapiens) (UniProt P29376). Particulars: at 0.1 µM.
Leukocyte tyrosine kinase receptor (Homo sapiens), sequence (P29376 whole entry): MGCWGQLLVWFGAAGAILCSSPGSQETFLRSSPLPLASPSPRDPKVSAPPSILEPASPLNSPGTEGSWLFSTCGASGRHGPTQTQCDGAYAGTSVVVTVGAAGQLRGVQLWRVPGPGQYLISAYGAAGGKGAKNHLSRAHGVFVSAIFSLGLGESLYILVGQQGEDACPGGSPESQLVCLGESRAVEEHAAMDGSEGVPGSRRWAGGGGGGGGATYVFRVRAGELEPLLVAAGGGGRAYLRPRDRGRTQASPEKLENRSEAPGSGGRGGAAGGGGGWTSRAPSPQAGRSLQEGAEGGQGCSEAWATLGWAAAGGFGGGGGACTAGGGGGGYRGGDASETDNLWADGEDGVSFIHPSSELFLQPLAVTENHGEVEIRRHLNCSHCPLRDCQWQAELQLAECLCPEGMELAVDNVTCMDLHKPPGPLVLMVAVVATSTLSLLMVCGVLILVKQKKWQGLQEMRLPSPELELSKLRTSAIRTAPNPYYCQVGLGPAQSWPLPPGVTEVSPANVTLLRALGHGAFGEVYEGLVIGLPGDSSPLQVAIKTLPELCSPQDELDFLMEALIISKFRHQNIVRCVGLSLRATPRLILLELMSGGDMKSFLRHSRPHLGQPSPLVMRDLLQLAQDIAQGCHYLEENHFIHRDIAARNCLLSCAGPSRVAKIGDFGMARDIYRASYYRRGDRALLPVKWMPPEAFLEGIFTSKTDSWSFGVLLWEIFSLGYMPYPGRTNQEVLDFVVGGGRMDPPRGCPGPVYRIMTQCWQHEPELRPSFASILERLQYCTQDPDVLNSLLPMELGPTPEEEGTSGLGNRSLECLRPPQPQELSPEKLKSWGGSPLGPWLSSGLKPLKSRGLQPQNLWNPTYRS

Structures are written as SMILES.

As usually defined, the inhibition is the relative decrease from the control value, in per cent. As to `Cc1nnc(-c2ccc(C)c(-c3ccc(C(=O)NCc4ccc(Cl)cc4)cc3)c2)o1`, the inhibition in assay [1] was -2.86%; in assay [2] it was 4.61%; in [3] it was 16.9%; in [4], 1.06%; in assay [5] it was 1.06%; in assay [6], -4.26%. Also, the inhibition in assay [7] is -4.85%; in assay [8], 4.61%; in assay [9], 5.62%; in [10], 4.95%; in [11], 3.81%; in assay [12], 4.88%. Also, the inhibition was 1.51% in assay [13]; 2.49% in assay [14]; 7.38% in assay [15]; -1.65% in assay [16]; -1.05% in assay [17]; -2.94% in assay [18]. In addition, the figures for the inhibition in [19] and in [20] were -1.25% and 1.83%, respectively.

As for `O=C(Nc1ccc(Oc2ccc3[nH]c(NC(=O)c4ccccc4)nc3c2)cc1)Nc1cc(C(F)(F)F)ccc1F`, the inhibition is 2.09% in assay [1]; 1.88% in assay [2]; 7.18% in [3]; 1.51% in assay [4]; 4.06% in [5]; -0.16% in assay [6]. Also, the inhibition was 9.29% in assay [7]; 10.4% in [10]; 85.1% in assay [11]; 1.52% in [12]; 4.26% in assay [13]; 5.51% in assay [14]. Further, the inhibition in assay [15] is 52.1%; in assay [16], 10.4%; in [17], 67%; in assay [18] it was 2.25%; in assay [19] it was 14.4%; in [20], 1.84%.

Regarding `C[C@@H](Oc1cc(-n2cnc3ccc(OC4CCN(C)CC4)cc32)sc1C(N)=O)c1ccccc1Cl`, the inhibition was -1.75% in assay [1]; 0.47% in [2]; -0.07% in assay [3]; 4.66% in [4]; 2.46% in assay [5]; -5.38% in assay [6]. The inhibition in [7] came to 13.5%; in [8], 9.62%; in assay [9], 40.3%; in assay [10], 5.05%; in assay [11], 5.22%; in assay [12], 1.72%. Further, the inhibition in [13] was 6.14%; in assay [14], 1.3%; in [15], 6.17%; in assay [16] it was -4.05%; in [17] it was -2.87%; in assay [18] it was -0.67%. Further, the inhibition in assay [19] came out at 4.21%; in [20], 4.01%.

Consider `COc1cc(Nc2ncc(-c3ccccc3)o2)cc(OC)c1OC`, for which the inhibition was 2.92% in [1]; -8.6% in assay [2]; -0.54% in [3]; -0.76% in assay [4]; 5.24% in [5]; -0.1% in assay [6]. In addition, the inhibition is 12.7% in [7]; 7.23% in assay [8]; 48% in assay [9]; 85.4% in assay [10]; 98.7% in [11]; 0.53% in assay [12]. The inhibition in [13] came out at 0.05%; in assay [14], 69.3%; in [15] it was 94.8%; in assay [16], 22.2%; in [17], 80.4%; in [18], 2.17%. The inhibition in assay [19] came out at 25%; in assay [20], 0.26%.

As to `NS(=O)(=O)c1ccc(N/N=C2\C(=O)Nc3ccc(-c4cnco4)cc32)cc1`, the inhibition is -0.93% in assay [1]; 1.96% in assay [2]; 6.12% in assay [3]; 0.38% in [4]; 5.7% in [5]; -4.76% in [6]. The inhibition in assay [7] was found to be 24.1%; in assay [8] it was 6.94%; in [9], 39.1%; in assay [10], 5.83%; in assay [11] it was 42.2%; in assay [12], 0.65%. In addition, the inhibition in [13] was 5.47%; in assay [14], 1.64%; in assay [15], 10.7%; in [16] it was 0.82%; in [17], 3.19%; in assay [18], -1.05%. Also, the inhibition in assay [19] was 4.4%; in assay [20], 1.24%.

For `C[C@@H](Oc1cc(-n2cnc3ccc(OCC4CCN(C)CC4)cc32)sc1C(N)=O)c1ccccc1Cl`, the inhibition was 3.2% in assay [1]; 8.98% in [2]; 6.05% in [3]; 1.61% in [4]; 2.26% in [5]; -1.46% in assay [6]. The inhibition worked out at 29.3% in [7]; 7.07% in assay [8]; 36.4% in assay [9]; 5.23% in [10]; 8.33% in assay [11]; 5.13% in assay [12]. Besides, the inhibition in [13] was 8.23%; in assay [14] it was 0.47%; in [15], 5.37%; in [16], -4.48%; in [17] it was 0.38%; in assay [18], 7.42%. The inhibition in assay [19] was found to be 29.8%; in assay [20], 4.38%.

On to `COc1cccc(-n2cnc3c(N/N=C/c4ccncc4)ncnc32)c1`, for which the inhibition in assay [1] is -1.27%; in assay [2], 4.44%; in [3] it was 16.3%; in assay [4], 0.27%; in [5], 0.37%; in assay [6], -2.48%. Moreover, the inhibition in assay [7] is -2.19%; in [8], -0.11%; in assay [9], 11.2%; in assay [10] it was 33.4%; in assay [11], 83.4%; in [12] it was 0.1%. Besides, the inhibition in assay [13] is 3.79%; in [14], -2.23%; in assay [15], 6.36%; in assay [16], 3.15%; in assay [17], 18.8%; in assay [18], 3.69%. Also, the values for the inhibition in [19] and in assay [20] were 29.3% and -1.69%, respectively.

On to `COc1cc(Nc2ncc3c(C)nc(-c4cccc(Oc5ccccc5)c4)n3n2)cc(OC)c1OC`, for which the inhibition is 2.18% in assay [1]; 1.98% in assay [2]; -5.12% in assay [3]; 0.96% in assay [4]; 2.54% in assay [5]; 0.02% in assay [6]. Further, the inhibition came out at 1.74% in assay [7]; 2.28% in assay [8]; 3.61% in [9]; 3.09% in assay [10]; 18.8% in assay [11]; 2.25% in [12]. Besides, the inhibition in assay [13] is 0.81%; in [14], 0.81%; in [15], -0.67%; in assay [16] it was -2.03%; in [17], 1.13%; in assay [18] it was 1.24%. Further, the inhibition in [19] came out at 5.01%; in assay [20] it was 3.21%.

The values above are taken from ChEMBL document CHEMBL1961873, “Compounds: GSK PKIS; Assays: Nanosyn kinase panel” (2012).
